Results reported in the supplement of paper PMC8728848.
The full list was thinned out, with the strongest signals kept by preference.

Key:
Assay in all cases: glycan array binding signal (z-score within array); higher = stronger binding
Details in all cases: glycan notation: IUPAC condensed, linker removed
[1] = target: Fuc(a1-2)Gal(b1-3)GalNAc(a1-3)[Fuc(a1-2)]Gal(b1-4)GlcNAc
Method in brief: (§1)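 The binding signal is a Z-score computed within each array. Data were drawn from 3228 arrays in the Consortium for Functional Glycomics database, restricted to those with a known protein sequence. Scores were averaged over arrays of the same protein sequence at different concentrations or buffers, and over linkers, and negative values can be taken as non-binding.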

[2] = target: Fuc(a1-2)[Gal(a1-3)]Gal(b1-3)GlcNAc(b1-2)Man(a1-3)[Fuc(a1-2)[Gal(a1-3)]Gal(b1-3)GlcNAc(b1-2)Man(a1-6)]Man(b1-4)GlcNAc(b1-4)[Fuc(a1-6)]GlcNAc
Method in brief: as §1

[3] = target: Fuc(a1-2)[Gal(a1-3)]Gal(b1-3)GlcNAc(b1-3)GalNAc
Method in brief: as §1

[4] = target: Fuc(a1-2)[Gal(a1-4)]Gal(b1-4)GlcNAc
Method in brief: as §1

[5] = target: Fuc(a1-2)[GalNAc(a1-3)]Gal(b1-3)GlcNAc(b1-6)GalNAc
Method in brief: as §1

[6] = target: Fuc(a1-2)[GalNAc(a1-3)]Gal(b1-4)GlcNAc(b1-3)Gal(b1-4)GlcNAc
Method in brief: as §1

[7] = target: Fuc(a1-3)[Gal3S(b1-4)]GlcNAc
Method in brief: as §1

[8] = target: Gal(a1-3)Fuc(a1-2)Gal(b1-4)GlcNAc(b1-3)[Gal(a1-3)Fuc(a1-2)Gal(b1-4)GlcNAc(b1-6)]GalNAc
Method in brief: as §1

[9] = target: Gal(a1-3)Gal(b1-4)GlcNAc(b1-2)Man
Method in brief: as §1

[10] = target: Gal(a1-3)Gal(b1-4)GlcNAc(b1-2)Man(a1-3)[Gal(a1-3)Gal(b1-4)GlcNAc(b1-2)Man(a1-6)]Man(b1-4)GlcNAc(b1-4)GlcNAc
Method in brief: as §1

[11] = target: Gal(a1-3)[Gal(a1-4)]Gal(b1-4)GlcNAc
Method in brief: as §1

Gal(a1-4)Gal(b1-4)Glc = target: Gal(a1-4)Gal(b1-4)Glc
Method in brief: as §1

Gal(a1-4)Gal(b1-4)GlcNAc = target: Gal(a1-4)Gal(b1-4)GlcNAc
Method in brief: as §1

[12] = target: Gal(b1-3)GlcNAc(b1-3)Gal(b1-3)GlcNAc
Method in brief: as §1

[13] = target: Gal(b1-3)GlcNAc(b1-3)Gal(b1-4)GlcNAc(b1-3)Gal(b1-4)GlcNAc(b1-2)[Gal(b1-3)GlcNAc(b1-3)Gal(b1-4)GlcNAc(b1-3)Gal(b1-4)GlcNAc(b1-6)]Man(a1-6)[Gal(b1-3)GlcNAc(b1-3)Gal(b1-4)GlcNAc(b1-3)Gal(b1-4)GlcNAc(b1-2)Man(a1-3)]Man(b1-4)GlcNAc(b1-4)[Fuc(a1-6)]GlcNAc
Method in brief: as §1

[14] = target: Gal(b1-4)GalNAc(b1-3)[Fuc(a1-2)]Gal(b1-4)GlcNAc
Method in brief: as §1

[15] = target: Gal(b1-4)GlcNAc(b1-2)Man(a1-3)[GlcNAc(b1-4)][Gal(b1-4)GlcNAc(b1-2)Man(a1-6)]Man(b1-4)GlcNAc(b1-4)GlcNAc
Method in brief: as §1

[16] = target: Gal(b1-4)GlcNAc(b1-2)[Gal(b1-4)GlcNAc(b1-4)]Man(a1-3)[Gal(b1-4)GlcNAc(b1-2)[Gal(b1-4)GlcNAc(b1-6)]Man(a1-6)]Man(b1-4)GlcNAc(b1-4)GlcNAc
Method in brief: as §1

[17] = target: Gal(b1-4)GlcNAc(b1-3)Gal(b1-4)GlcNAc(b1-3)Gal(b1-4)GlcNAc(b1-2)Man(a1-3)[Gal(b1-4)GlcNAc(b1-3)Gal(b1-4)GlcNAc(b1-3)Gal(b1-4)GlcNAc(b1-2)Man(a1-6)]Man(b1-4)GlcNAc(b1-4)GlcNAc
Method in brief: as §1

[18] = target: Gal(b1-4)GlcNAc(b1-6)Gal(b1-4)GlcNAc
Method in brief: as §1

Gal3S(b1-3)GalNAc = target: Gal3S(b1-3)GalNAc
Method in brief: as §1

Gal3S(b1-3)GlcNAc = target: Gal3S(b1-3)GlcNAc
Method in brief: as §1

Gal3S(b1-4)Glc = target: Gal3S(b1-4)Glc
Method in brief: as §1

Gal3S(b1-4)Glc6S = target: Gal3S(b1-4)Glc6S
Method in brief: as §1

Gal3S(b1-4)GlcNAc6S = target: Gal3S(b1-4)GlcNAc6S
Method in brief: as §1

[19] = target: Gal3S(b1-4)[Fuc(a1-3)]GlcNAc6S
Method in brief: as §1

Gal3S4S(b1-4)GlcNAc = target: Gal3S4S(b1-4)GlcNAc
Method in brief: as §1

Gal3S6S(b1-4)GlcNAc = target: Gal3S6S(b1-4)GlcNAc
Method in brief: as §1

Gal4S6S(b1-4)GlcNAc = target: Gal4S6S(b1-4)GlcNAc
Method in brief: as §1

GalNAc(b1-4)GlcNAc6S = target: GalNAc(b1-4)GlcNAc6S
Method in brief: as §1

[20] = target: GlcNAc(b1-2)Man(a1-3)[GlcNAc(b1-4)][GlcNAc(b1-2)Man(a1-6)]Man(b1-4)GlcNAc(b1-4)[Fuc(a1-6)]GlcNAc
Method in brief: as §1

[21] = target: GlcNAc(b1-3)Gal(b1-4)GlcNAc(b1-3)GalNAc
Method in brief: as §1

Kdn(a2-3)Gal(b1-3)GalNAc = target: Kdn(a2-3)Gal(b1-3)GalNAc
Method in brief: as §1

[22] = target: Man(a1-3)[Man(a1-6)]Man(a1-6)[Man(a1-3)]Man(b1-4)GlcNAc(b1-4)GlcNAc
Method in brief: as §1

[23] = target: Man(a1-3)[Man(a1-6)]Man(b1-4)GlcNAc(b1-4)[Fuc(a1-6)]GlcNAc
Method in brief: as §1

[24] = target: Neu5Ac(a2-3)Gal(b1-3)GalNAc
Method in brief: as §1

[25] = target: Neu5Ac(a2-3)Gal(b1-3)GalNAc6S
Method in brief: as §1

[26] = target: Neu5Ac(a2-3)Gal(b1-3)GlcNAc6S
Method in brief: as §1

[27] = target: Neu5Ac(a2-3)Gal(b1-3)[GlcNAc(b1-6)]GalNAc
Method in brief: as §1

[28] = target: Neu5Ac(a2-3)Gal(b1-3)[Neu5Ac(a2-6)]GalNAc
Method in brief: as §1

[29] = target: Neu5Ac(a2-3)Gal(b1-4)GlcNAc(b1-2)[Neu5Ac(a2-3)Gal(b1-4)GlcNAc(b1-4)]Man(a1-3)[GlcNAc(b1-4)][Neu5Ac(a2-3)Gal(b1-4)GlcNAc(b1-4)Man(a1-6)]Man(b1-4)GlcNAc(b1-4)GlcNAc
Method in brief: as §1

[30] = target: Neu5Ac(a2-3)Gal(b1-4)GlcNAc(b1-3)Gal
Method in brief: as §1

[31] = target: Neu5Ac(a2-3)Gal(b1-4)GlcNAc(b1-6)[Neu5Ac(a2-3)Gal(b1-3)]GalNAc
Method in brief: as §1

[32] = target: Neu5Ac(a2-3)Gal(b1-4)GlcNAc6S
Method in brief: as §1

[33] = target: Neu5Ac(a2-3)Gal(b1-4)[Fuc(a1-3)]GlcNAc(b1-6)[Neu5Ac(a2-3)Gal(b1-3)]GalNAc
Method in brief: as §1

[34] = target: Neu5Ac(a2-3)Gal6S(b1-4)[Fuc(a1-3)]GlcNAc
Method in brief: as §1

[35] = target: Neu5Ac(a2-3)[GalNAc(b1-4)]Gal(b1-4)GlcNAc
Method in brief: as §1

Neu5Ac(a2-6)Gal = target: Neu5Ac(a2-6)Gal
Method in brief: as §1

[36] = target: Neu5Ac(a2-6)Gal(b1-3)GlcNAc(b1-3)[Gal(b1-4)GlcNAc(b1-6)]Gal(b1-4)Glc
Method in brief: as §1

Neu5Ac(a2-6)Gal(b1-4)Glc = target: Neu5Ac(a2-6)Gal(b1-4)Glc
Method in brief: as §1

[37] = target: Neu5Ac(a2-6)Gal(b1-4)GlcNAc(b1-2)Man(a1-3)[Neu5Ac(a2-6)Gal(b1-4)GlcNAc(b1-2)Man(a1-6)]Man(b1-4)GlcNAc(b1-4)[Fuc(a1-6)]GlcNAc
Method in brief: as §1

[38] = target: Neu5Ac(a2-6)Gal(b1-4)GlcNAc(b1-3)Gal(b1-3)GlcNAc
Method in brief: as §1

[39] = target: Neu5Ac(a2-8)Neu5Ac(a2-3)Gal(b1-4)GlcNAc
Method in brief: as §1

B1: MAL-II (Maackia amurensis), P93248 (protein)
chain: ATSNSKPTQVLLATFLTFFFLLLNNVNSSDELSFTINNFVPNEADLLFQGEASVSSTGVLQLTRVENGQPQQYSVGRALYAAPVRIWDNTTGSVASFSTSFTFVVKAPNPTITSDGLAFFLAPPDSQIPSGRVSKYLGLFNNSNSDSSNQIVAVEFDTYFGHSYDPWDPNYRHIGIDVNGIESIKTVQWDWINGGVAFATITYLAPNKTLIASLVYPSNQTSFIVAASVDLKEILPEWVRVGFSAATGYPTQVETHDVLSWSFTSTLEANSDAATENNVHIARYTA
With B1 the “glycan array binding signal (z-score)” value [1] was -0.182, the “glycan array binding signal (z-score)” value [2] was 0.051 and the “glycan array binding signal (z-score)” value [3] was -0.241. For the same binder, the “glycan array binding signal (z-score)” value [4] was -0.171, the “glycan array binding signal (z-score)” value [5] was -0.266 and the “glycan array binding signal (z-score)” value [6] was -0.177. For the same binder, the “glycan array binding signal (z-score)” value [7] was -0.195, the “glycan array binding signal (z-score)” value [8] was -0.261 and the “glycan array binding signal (z-score)” value [9] was -0.188. For the same binder, the “glycan array binding signal (z-score)” value [10] was 0.244, the “glycan array binding signal (z-score)” value [11] was -0.252 and the “glycan array binding signal (z-score)” value (Gal(a1-4)Gal(b1-4)Glc) was -0.133. The “glycan array binding signal (z-score)” value (Gal(a1-4)Gal(b1-4)GlcNAc) was -0.185, the “glycan array binding signal (z-score)” value [12] was -0.172 and the “glycan array binding signal (z-score)” value [13] was 0.068. The “glycan array binding signal (z-score)” value [14] was -0.263, the “glycan array binding signal (z-score)” value [15] was -0.267 and the “glycan array binding signal (z-score)” value [16] was -0.229. The “glycan array binding signal (z-score)” value [17] was 0.674, the “glycan array binding signal (z-score)” value [18] was -0.23 and the “glycan array binding signal (z-score)” value (Gal3S(b1-3)GalNAc) was 8.15. For the same binder, the “glycan array binding signal (z-score)” value (Gal3S(b1-3)GlcNAc) was 2.09, the “glycan array binding signal (z-score)” value (Gal3S(b1-4)Glc) was 1.81 and the “glycan array binding signal (z-score)” value (Gal3S(b1-4)Glc6S) was 3.27. For the same binder, the “glycan array binding signal (z-score)” value (Gal3S(b1-4)GlcNAc6S) was 6.03, the “glycan array binding signal (z-score)” value [19] was 2.12 and the “glycan array binding signal (z-score)” value (Gal3S4S(b1-4)GlcNAc) was -0.162. The “glycan array binding signal (z-score)” value (Gal3S6S(b1-4)GlcNAc) was -0.222, the “glycan array binding signal (z-score)” value (Gal4S6S(b1-4)GlcNAc) was -0.156 and the “glycan array binding signal (z-score)” value (GalNAc(b1-4)GlcNAc6S) was -0.292. For the same binder, the “glycan array binding signal (z-score)” value [20] was -0.148, the “glycan array binding signal (z-score)” value [21] was -0.159 and the “glycan array binding signal (z-score)” value (Kdn(a2-3)Gal(b1-3)GalNAc) was 3.27. For the same binder, the “glycan array binding signal (z-score)” value [22] was -0.107, the “glycan array binding signal (z-score)” value [23] was -0.337 and the “glycan array binding signal (z-score)” value [24] was 3.54. For the same binder, the “glycan array binding signal (z-score)” value [25] was 5.77, the “glycan array binding signal (z-score)” value [26] was -0.11 and the “glycan array binding signal (z-score)” value [27] was 3.23. The “glycan array binding signal (z-score)” value [28] was 7.48, the “glycan array binding signal (z-score)” value [29] was -0.282 and the “glycan array binding signal (z-score)” value [30] was -0.196. For the same binder, the “glycan array binding signal (z-score)” value [31] was 3.13, the “glycan array binding signal (z-score)” value [32] was -0.215 and the “glycan array binding signal (z-score)” value [33] was 0.889. The “glycan array binding signal (z-score)” value [34] was -0.22, the “glycan array binding signal (z-score)” value [35] was -0.213 and the “glycan array binding signal (z-score)” value (Neu5Ac(a2-6)Gal) was -0.234. For the same binder, the “glycan array binding signal (z-score)” value [36] was -0.18, the “glycan array binding signal (z-score)” value (Neu5Ac(a2-6)Gal(b1-4)Glc) was -0.184 and the “glycan array binding signal (z-score)” value [37] was -0.089. For the same binder, the “glycan array binding signal (z-score)” value [38] was -0.178 and the “glycan array binding signal (z-score)” value [39] was -0.255.
